Results: PubChem BioAssay (NCI)
Compounds without any hit were thinned out: in the full panel of roughly 83,000, 20% have a hit.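 Negative percent growth values reflect cell death: -40 means 40% of the cells present at the start died, and -100 means all died.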 Calls of active or inactive are those of the source. The calls were made as follows: active = growth percent below 10; inactive = the rest.

Legend:
Test in all cases: NCI-60 one-dose screen, 48 h (100 = growth as untreated, 0 = no growth, -100 = all killed)
Settings in all cases: 10 µM unless noted
T-47D breast = tested on: T-47D breast
BT-549 breast = tested on: BT-549 breast
MDA-MB-435 melanoma = tested on: MDA-MB-435 melanoma
SW-620 colon = tested on: SW-620 colon
MCF7 breast = tested on: MCF7 breast
HCT-116 colon = tested on: HCT-116 colon
HCC-2998 colon = tested on: HCC-2998 colon
KM12 colon = tested on: KM12 colon

Measured: growth

COc1cc(NC(C)CCCN)c2ncccc2c1Sc1ccc(Cl)cc1 (stereo unspecified)
inactive: T-47D breast 58.7% | BT-549 breast 90.9% | MDA-MB-435 melanoma 55.7% | MCF7 breast 26% | HCT-116 colon 23.9% | HCC-2998 colon 12.3% | KM12 colon 34.4%
active: SW-620 colon -69.1%

COc1ccc(-c2nc3ccc(Cc4ccc5nc(-c6ccc(OC)cc6)[nH]c5c4)cc3[nH]2)cc1
inactive: T-47D breast 20.8% | BT-549 breast 84.5% | MDA-MB-435 melanoma 35.3% | SW-620 colon 31.2% | HCT-116 colon 39.4% | HCC-2998 colon 35.8% | KM12 colon 49.1%
active: MCF7 breast -13.5%

CN1CCN(Cc2ccc(NC(=O)c3cnc(F)c(C#Cc4cnc(N)c5ncccc45)c3)cc2C(F)(F)F)CC1
inactive: T-47D breast 30.3% | BT-549 breast 41.9% | MDA-MB-435 melanoma 10.2% | MCF7 breast 42.6% | HCC-2998 colon 40.7% | KM12 colon 11.2%
active: SW-620 colon 8.66% | HCT-116 colon 7.2%

CC(=O)c1c(O)c(C)c(O)c2c1OC1=CC(=O)/C(=C(/C)N)C(=O)C12C (stereo unspecified)
inactive: T-47D breast 74.9% | BT-549 breast 89.3% | MDA-MB-435 melanoma 103% | SW-620 colon 99.4% | MCF7 breast 85.4% | HCT-116 colon 63.4% | HCC-2998 colon 103% | KM12 colon 88%

Cc1cc(C)c2c(NC(=O)Nc3ccc(Cl)c(Cl)c3)n[nH]c2n1
inactive: T-47D breast 93.3% | BT-549 breast 104% | MDA-MB-435 melanoma 92.8% | SW-620 colon 112% | MCF7 breast 82.6% | HCT-116 colon 108% | HCC-2998 colon 115% | KM12 colon 104%

O=C(Nc1cccc(Cl)c1)Nc1cc(C(F)(F)F)ccc1Cl
active: T-47D breast 5.15% | MDA-MB-435 melanoma 8.14% | SW-620 colon -16.1% | HCT-116 colon -13.3% | KM12 colon -45.1%
inactive: BT-549 breast 25.8% | MCF7 breast 16.1% | HCC-2998 colon 13.2%

O=C(O)C1[S][Sb]([CH](C(=O)O)[CH](C(=O)O)[Sb]2[S]C(C(=O)O)C(C(=O)O)[S]2)[S]C1C(=O)O (stereo unspecified)
inactive: T-47D breast 86.8% | BT-549 breast 63.8% | MDA-MB-435 melanoma 116% | SW-620 colon 103% | MCF7 breast 67.9% | HCT-116 colon 100% | HCC-2998 colon 108% | KM12 colon 100%

COC1=CC(c2ccc[nH]2)=N/C1=C\c1[nH]c(C)c(C(=O)CCCCCCCCC(=O)O[C@H]2CC[C@H]3C4CCc5cc(O)ccc5C4CC[C@]23C)c1C (stereo partly specified)
inactive: T-47D breast 29.8% | BT-549 breast 38.3% | MDA-MB-435 melanoma 14.3% | MCF7 breast 24.1% | HCC-2998 colon 26.2% | KM12 colon 17.5%
active: SW-620 colon 6.58% | HCT-116 colon 7.77%

COc1ccc([C@@H]2[C@@H](Cl)C(=O)N2c2cc(OC)c(OC)c(OC)c2)cc1C
inactive: T-47D breast 77.7% | SW-620 colon 26.7% | MCF7 breast 20.5% | HCC-2998 colon 19.5% | KM12 colon 12.8%
active: BT-549 breast 6.51% | MDA-MB-435 melanoma -33.7% | HCT-116 colon 3.33%

O=[N+]([O-])c1cccc([I+]c2ccccc2)c1
inactive: T-47D breast 50.1% | BT-549 breast 63.3% | MDA-MB-435 melanoma 72.7% | SW-620 colon 40% | MCF7 breast 37.6% | HCT-116 colon 47.7% | HCC-2998 colon 67.2% | KM12 colon 60.5%

Cc1ccc(NC(=O)c2nc(S(C)(=O)=O)oc2-c2ccc(F)cc2)cc1Nc1ccc2ncn(C)c(=O)c2c1
inactive: BT-549 breast 66.3% | MDA-MB-435 melanoma 69.4% | MCF7 breast 52.5% | HCC-2998 colon 99.7% | KM12 colon 59.2%
active: T-47D breast -9.98% | SW-620 colon -6.67% | HCT-116 colon -10.8%

CCOc1ccc([C@@H]2[C@@H](Oc3ccccc3)C(=O)N2c2cc(OC)c(OC)c(OC)c2)cc1
active: BT-549 breast -18.2% | MDA-MB-435 melanoma -25% | HCT-116 colon -3.96%
inactive: T-47D breast 91.8% | SW-620 colon 20.8% | MCF7 breast 16.9% | HCC-2998 colon 16.2% | KM12 colon 11.5%

O=c1[nH]c2cc(Cl)c(Cl)cc2o1
inactive: T-47D breast 121% | BT-549 breast 132% | MDA-MB-435 melanoma 103% | SW-620 colon 98.9% | MCF7 breast 105% | HCT-116 colon 98.9% | HCC-2998 colon 117% | KM12 colon 111%

O=C(O)/C=C(\c1nc2ccc([N+](=O)[O-])cc2[nH]1)c1cc(Cl)ccc1O
active: T-47D breast 5.42% | BT-549 breast 8.6% | HCT-116 colon 8.05%
inactive: MDA-MB-435 melanoma 20.5% | SW-620 colon 28.6% | MCF7 breast 13.4% | HCC-2998 colon 27.8% | KM12 colon 21.3%

CNC(=O)c1cc(Oc2ccc(NC(=O)c3nc(S(C)(=O)=O)n(C)c3-c3ccc(F)cc3)cc2)ccn1
inactive: T-47D breast 61.5% | BT-549 breast 80.6% | MDA-MB-435 melanoma 79.4% | SW-620 colon 72.1% | MCF7 breast 79% | HCT-116 colon 64.2% | HCC-2998 colon 93.8% | KM12 colon 21.9%

C1=C\CCCCN2CC[C@H]3[C@H](CCCC/C=C\CCCN4C[C@@H](CCCCC/1)C[C@@H]3C4)C2
active: MDA-MB-435 melanoma -70.3%
inactive: T-47D breast 71.4% | BT-549 breast 89.5% | SW-620 colon 79.8% | MCF7 breast 22.7% | HCT-116 colon 43.6% | HCC-2998 colon 22.1% | KM12 colon 58.1%

CC(=O)c1c(C)nc(-c2cc(C)cc(Cl)c2)nc1-c1cccc(Oc2ccccc2)c1
active: MDA-MB-435 melanoma -4.76%
inactive: T-47D breast 72.3% | BT-549 breast 64.3% | SW-620 colon 25.7% | MCF7 breast 43.5% | HCT-116 colon 30.5% | HCC-2998 colon 77.6% | KM12 colon 30.7%

O=C(OCc1ccc2c(Cl)cc(Cl)c(O)c2n1)c1cc2ccccc2[nH]1
active: T-47D breast -57.2% | BT-549 breast -76.3% | MDA-MB-435 melanoma -89.4% | SW-620 colon -66.2% | MCF7 breast -35.7% | HCT-116 colon -73.3% | HCC-2998 colon -73.1% | KM12 colon -63.9%

Nc1c(C(=O)Nc2cccc(Cl)c2)sc2ncc(Br)cc12
inactive: T-47D breast 62.6% | BT-549 breast 68.2% | MDA-MB-435 melanoma 71.9% | SW-620 colon 61.3% | MCF7 breast 84.2% | HCT-116 colon 23% | HCC-2998 colon 99.7% | KM12 colon 63.8%

Nc1nonc1-c1nc2ccccc2n1Cc1ccc(F)cc1
inactive: T-47D breast 61.3% | BT-549 breast 58% | SW-620 colon 24.7% | MCF7 breast 28.4% | HCT-116 colon 30.4% | HCC-2998 colon 58.8% | KM12 colon 30.5%
active: MDA-MB-435 melanoma -39.6%

C=C(C)c1ccc(/C=N/NC(N)=S)cc1
inactive: T-47D breast 67.2% | BT-549 breast 99.4% | MDA-MB-435 melanoma 87% | SW-620 colon 97.9% | MCF7 breast 51.1% | HCT-116 colon 84.5% | HCC-2998 colon 110% | KM12 colon 55.4%

CC(=O)N(C)c1ccc(Nc2cc(C)[nH]c3ccc4ncnc4c23)cc1
inactive: T-47D breast 47.5% | BT-549 breast 61.6% | MDA-MB-435 melanoma 81.3% | SW-620 colon 45.5% | MCF7 breast 28.3% | HCT-116 colon 19.2% | HCC-2998 colon 26.9% | KM12 colon 67.6%

[O-]/[N+](=C\c1ccccc1)CC1(O)CCCCC1
inactive: T-47D breast 106% | BT-549 breast 111% | MDA-MB-435 melanoma 100% | SW-620 colon 94.2% | MCF7 breast 92.7% | HCT-116 colon 117% | HCC-2998 colon 115% | KM12 colon 100%

COc1cc(Nc2ccnc3ccc(Br)cc23)cc(OC)c1OC
active: MDA-MB-435 melanoma -41.5%
inactive: T-47D breast 40.9% | BT-549 breast 53.7% | SW-620 colon 19.4% | MCF7 breast 15.5% | HCT-116 colon 21.7% | HCC-2998 colon 71.4% | KM12 colon 21%

CCC1CCc2nc3sc(C(=O)Nc4cccc(F)c4)c(N)c3cc2C1 (stereo unspecified)
inactive: T-47D breast 89.9% | BT-549 breast 88.1% | SW-620 colon 40.6% | MCF7 breast 12.6% | HCT-116 colon 60% | HCC-2998 colon 91.6% | KM12 colon 41.3%
active: MDA-MB-435 melanoma -12.6%

CCCCN(CCCC)CCC(=O)c1ccc(OC)c2ccccc12
inactive: T-47D breast 41.4% | BT-549 breast 108% | MDA-MB-435 melanoma 83.3% | SW-620 colon 61.5% | MCF7 breast 15.1% | HCT-116 colon 72.1% | HCC-2998 colon 105% | KM12 colon 71.1%

CC1(C)C(N(O)C(=O)Nc2ccc(Cl)cc2)N(c2ccc(Cl)cc2)C(=O)N1CC(=O)N/N=C/C=C/c1ccc([N+](=O)[O-])o1 (stereo unspecified)
inactive: T-47D breast 34.3% | KM12 colon 23.1%
active: BT-549 breast -19.1% | MDA-MB-435 melanoma -15.3% | SW-620 colon -15.7% | MCF7 breast 7.37% | HCT-116 colon -98.1% | HCC-2998 colon -90.6%

CCN(CC)CCCC(C)N/C(c1cccc(OC)c1)=c1\c(=O)[nH]n(-c2c3ccccc3nc3ccccc23)c(=O)\c1=C(/NC(C)CCCN(CC)CC)c1cccc(OC)c1 (stereo unspecified)
active: T-47D breast -26.7% | BT-549 breast -5.18% | MDA-MB-435 melanoma -91.1% | SW-620 colon -21.6% | MCF7 breast -12.7% | HCT-116 colon -9.94% | HCC-2998 colon -72.7% | KM12 colon -47.4%

Cc1c(-c2ccc(-c3ccccc3F)cc2)nc2ccc(F)cc2c1C(=O)O
inactive: T-47D breast 59.2% | BT-549 breast 45.5% | MDA-MB-435 melanoma 34.9% | SW-620 colon 38.9% | MCF7 breast 28.4% | HCT-116 colon 21% | HCC-2998 colon 37.7% | KM12 colon 35.2%

C=CC[C@]1(O)CC[C@H]2[C@@H]3CCc4cc(O)ccc4[C@H]3CC[C@@]21C
inactive: T-47D breast 82.5% | BT-549 breast 93.6% | MDA-MB-435 melanoma 38.9% | SW-620 colon 92% | MCF7 breast 116% | HCT-116 colon 93% | HCC-2998 colon 99.8% | KM12 colon 76.8%

CCc1oc2ccccc2c1C(=O)c1cc(I)c(O)c(I)c1
active: MDA-MB-435 melanoma -25.9%
inactive: T-47D breast 98.9% | BT-549 breast 39.3% | SW-620 colon 19.2% | MCF7 breast 33.8% | HCT-116 colon 22.3% | HCC-2998 colon 53.3% | KM12 colon 27.2%

O=C(Nc1cnc(C(F)(F)F)cn1)c1cc(Cl)ccc1O
active: T-47D breast -13.2% | BT-549 breast -21.3% | MDA-MB-435 melanoma 5.89% | MCF7 breast 6.48% | HCT-116 colon 1.13% | KM12 colon 3.91%
inactive: SW-620 colon 10.9% | HCC-2998 colon 14.6%
